Results: PubChem BioAssay
Activity calls are given as the source filed them. Unless noted, the rule behind the calls is not given here.

assay: Pseudomonas biofilm growth suppression – PAO1 strain, BacTiter-Glo luminescence, LB-PBS, primary screen (AID 1144); settings: P. aeruginosa PAO1 biofilm, 12 h, higher = more signal

z-score, inactive:
COc1cc2c(cc1OC)CN(C(=O)[C@@H]1[C@H]3C(=O)O[C@H](c4ccccc4)[C@H](c4ccccc4)N3[C@H](c3ccccc3OCCO)[C@@]13C(=O)Nc1ccc(C#CCNC(N)=O)cc13)CC2 -0.105
COC(=O)[C@@]1(Cc2ccccc2)[C@H]2c3cc(C(=O)N4CCCC4)n(C)c3C[C@H]2CN1C(=O)c1ccccc1 0.218
O=C1O[C@H](c2ccccc2)[C@H](c2ccccc2)N2[C@H]1[C@@H](C(=O)Nc1nc3ccccc3s1)[C@]1(C(=O)Nc3ccccc31)[C@H]2c1ccc(O)cc1 -0.363
CCN(CC)c1ccc(N2CC=CC34O[C@@H]5C=CCCOC(=O)C5[C@H]3C(=O)N(CCCCCO)[C@@H]4C2=O)cc1 (some centres not stated) -0.947
COCCOC(=O)N1C(=O)[C@@]2(c3cc(C#CCC(C(=O)OC)C(=O)OC)ccc31)[C@H](c1ccc(O)cc1)N1[C@H](c3ccccc3)[C@H](c3ccccc3)OC(=O)[C@H]1[C@@H]2C(N)=O 0.075
NC(=O)NCC#Cc1ccc2c(c1)[C@]1(C(=O)N2)[C@H](C(=O)N2CCCCCCC2)[C@H]2C(=O)O[C@H](c3ccccc3)[C@H](c3ccccc3)N2[C@@H]1c1ccc(OCCO)cc1 -0.0789
CC(C)N1CC=CC23O[C@@H]4C=CCOC(=O)[C@@H]4[C@H]2C(=O)N(CCO)[C@@H]3C1=O (some centres not stated) -0.289
COc1ccc(CCNC(=O)[C@@]2(c3ccc([N+](=O)[O-])cc3)CC(=O)N(CC34CC5CC(CC(C5)C3)C4)[C@@H]2c2ccc(CO)cc2)cc1 -1.36
COCCOC(=O)N1C(=O)[C@@]2(c3ccccc31)[C@H](C(=O)NC[C@H](O)c1ccccc1)[C@H]1C(=O)O[C@H](c3ccccc3)[C@H](c3ccccc3)N1[C@@H]2c1ccc(OCCO)cc1 -1.46
COc1ccc(C(O)C2C=CC3C(=O)NC(=O)C3N2Nc2ccccn2)cc1OCc1ccccc1 (configuration not stated) -0.484
COCCOC(=O)N1C(=O)[C@@]2(c3cc(C#CC4=CCCCC4)ccc31)[C@H](C(=O)NC[C@H](O)c1ccccc1)[C@H]1C(=O)O[C@H](c3ccccc3)[C@H](c3ccccc3)N1[C@@H]2c1ccc(O)cc1 1.19
COc1ccc([Si](C)(C)[C@@H]2[C@@H](CCn3cc([C@H](O)c4ccccc4)nn3)O[C@]3(C(=O)N(Cc4ccc(N5C(=O)c6cccc7cccc5c67)cc4)c4ccccc43)[C@H]2C)cc1 0.364
[N-]=[N+]=NCc1ccccc1C[C@]1(C(=O)O)N=C(c2ccc(OCCCO)cc2)O[C@H]1c1ccccc1CN=[N+]=[N-] -0.046
CC(C)NC(=O)[C@@H]1c2ccccc2C(=O)N(Cc2ccccc2)[C@H]1c1ccc(CO)cc1 -0.0818
COCCOC(=O)N1C(=O)[C@@]2(c3cc(C#CCNC(N)=O)ccc31)[C@H](c1ccccc1OCCO)N1[C@H](c3ccccc3)[C@H](c3ccccc3)OC(=O)[C@H]1[C@@H]2C(N)=O 0.287
O=C1C2C=CC(C(O)c3ccc(B(O)O)cc3)N(Nc3ccccc3)C2C(=O)N1c1ccccc1 (configuration not stated) -1.06
COC(=O)[C@@]1(Cc2ccc(F)cc2)[C@H]2c3cc(C(=O)N(C)C)n(CCc4ccccn4)c3C[C@H]2CN1C(=O)c1ccccc1 -0.604
Cc1ccc(S[C@]2(C(=O)NC3CC3)CC(=O)N(Cc3ccccc3)[C@@H]2c2ccc(CO)cc2)cc1 0.396
O=C1C2C=CC(C(O)c3ccc(F)cc3)N(Nc3ccccc3)C2C(=O)N1c1ccccc1 (configuration not stated) -0.686
Cc1cc(C)c(C(O)C2C=CC3C(=O)N(C)C(=O)C3N2Nc2ccccc2)c(C)c1 (configuration not stated) 0.3
[N-]=[N+]=NCc1ccccc1C[C@]1(C(=O)NCCN2CCOCC2)N=C(c2ccc(OCCCO)cc2)O[C@H]1c1ccccc1N=[N+]=[N-] -0.446
O=C(OCCF)C1=CCC(c2cccc(Cl)c2)O1 (configuration not stated) -0.0826
[N-]=[N+]=NCc1ccccc1C[C@]1(C(=O)NCC(O)CO)N=C(c2ccc(OCCCO)cc2)O[C@H]1c1ccccc1N=[N+]=[N-] (some centres not stated) -0.000841
COCC1=C2[C@@H](CCc3ccccc3)OB(O)C[C@@H]2[C@@H]2C(=O)N(Cc3ccccc3)C(=O)[C@@H]2C1 1.07
[N-]=[N+]=Nc1ccccc1[C@H]1OC(c2ccc(OCCCO)cc2)=N[C@@]1(CCS(=O)(=O)c1ccccc1)C(=O)O 0.713

assay: basal CRE-LacZ reporter activity in PC12 – cell-based, unstimulated, primary screen (AID 1145); settings: no forskolin, luminescence, 4.5 h, higher = more signal, called active from +8 up or from −8 down

z-score, inactive:
COCC(=C=CC[C@@H](O)c1ccc(CO)o1)CCO 0.014
CC(C)N1C(=O)c2ccccc2[C@@H](C(=O)NCCCN(C)C)[C@@H]1c1ccc(CO)cc1 -0.116
C=C[C@@H](COC(C)=O)N(Cc1ccc([N+](=O)[O-])cc1)S(=O)(=O)c1ccc(Br)cc1 0.661
CC(C)C(=C=CC[C@@H](O)c1ccccc1OCCO)C[C@@H](O)c1ccccn1 1.19
C=CCNC(=O)[C@@H]1[C@H]2C(=O)O[C@H](c3ccccc3)[C@H](c3ccccc3)N2[C@H](c2ccc(O)cc2)[C@@]12C(=O)N(C(=O)OCCOC)c1ccccc12 1.04
CC(C)(C)OC(=O)CC[C@@]1(C(=O)NCCN2CCOCC2)N=C(c2ccc(OCCCO)cc2)O[C@@H]1c1ccccc1 -1.33
N#Cc1ccc(NN2C(C(O)C3CCCCC3)C=CC3C(=O)N(c4ccccc4)C(=O)C32)cc1 (configuration not stated) 0.808
C=CCN1C(=O)[C@]2(O[C@H](CCO)[C@@H]([Si](C)(C)c3ccc(OC)cc3)[C@@H]2C)c2cc(NC(=O)[C@H](C)O)ccc21 6.89
O=C1O[C@H](c2ccccc2)[C@H](c2ccccc2)N2[C@H]1[C@@H](C(=O)N1CCN(c3ncccn3)CC1)[C@]1(C(=O)Nc3ccccc31)[C@H]2c1ccc(OCCO)cc1 -0.528
O=C1OCCC/C=C\[C@H]2OC34C=CCN(Cn5nnc6ccccc65)C(=O)[C@H]3N(CCCCCO)C(=O)[C@@H]4C12 (some centres not stated) -0.35
COc1cc2c(cc1OC)CN(C(=O)[C@@H]1[C@H]3C(=O)O[C@H](c4ccccc4)[C@H](c4ccccc4)N3[C@H](c3ccccc3OCCO)[C@@]13C(=O)Nc1ccc(C#CCNC(N)=O)cc13)CC2 -0.168
COC(=O)[C@@]1(Cc2ccccc2)[C@H]2c3cc(C(=O)N4CCCC4)n(C)c3C[C@H]2CN1C(=O)c1ccccc1 -0.182
O=C1O[C@H](c2ccccc2)[C@H](c2ccccc2)N2[C@H]1[C@@H](C(=O)Nc1nc3ccccc3s1)[C@]1(C(=O)Nc3ccccc31)[C@H]2c1ccc(O)cc1 0.478
CCN(CC)c1ccc(N2CC=CC34O[C@@H]5C=CCCOC(=O)C5[C@H]3C(=O)N(CCCCCO)[C@@H]4C2=O)cc1 (some centres not stated) 0.593
COCCOC(=O)N1C(=O)[C@@]2(c3cc(C#CCC(C(=O)OC)C(=O)OC)ccc31)[C@H](c1ccc(O)cc1)N1[C@H](c3ccccc3)[C@H](c3ccccc3)OC(=O)[C@H]1[C@@H]2C(N)=O -0.329
NC(=O)NCC#Cc1ccc2c(c1)[C@]1(C(=O)N2)[C@H](C(=O)N2CCCCCCC2)[C@H]2C(=O)O[C@H](c3ccccc3)[C@H](c3ccccc3)N2[C@@H]1c1ccc(OCCO)cc1 0.619
CC(C)N1CC=CC23O[C@@H]4C=CCOC(=O)[C@@H]4[C@H]2C(=O)N(CCO)[C@@H]3C1=O (some centres not stated) -1.3
COc1ccc(CCNC(=O)[C@@]2(c3ccc([N+](=O)[O-])cc3)CC(=O)N(CC34CC5CC(CC(C5)C3)C4)[C@@H]2c2ccc(CO)cc2)cc1 -0.062
COCCOC(=O)N1C(=O)[C@@]2(c3ccccc31)[C@H](C(=O)NC[C@H](O)c1ccccc1)[C@H]1C(=O)O[C@H](c3ccccc3)[C@H](c3ccccc3)N1[C@@H]2c1ccc(OCCO)cc1 -1.83
COc1ccc(C(O)C2C=CC3C(=O)NC(=O)C3N2Nc2ccccn2)cc1OCc1ccccc1 (configuration not stated) 0.629
COCCOC(=O)N1C(=O)[C@@]2(c3cc(C#CC4=CCCCC4)ccc31)[C@H](C(=O)NC[C@H](O)c1ccccc1)[C@H]1C(=O)O[C@H](c3ccccc3)[C@H](c3ccccc3)N1[C@@H]2c1ccc(O)cc1 0.208
COc1ccc([Si](C)(C)[C@@H]2[C@@H](CCn3cc([C@H](O)c4ccccc4)nn3)O[C@]3(C(=O)N(Cc4ccc(N5C(=O)c6cccc7cccc5c67)cc4)c4ccccc43)[C@H]2C)cc1 1.22
[N-]=[N+]=NCc1ccccc1C[C@]1(C(=O)O)N=C(c2ccc(OCCCO)cc2)O[C@H]1c1ccccc1CN=[N+]=[N-] 2.87
CC(C)NC(=O)[C@@H]1c2ccccc2C(=O)N(Cc2ccccc2)[C@H]1c1ccc(CO)cc1 0.0279
COCCOC(=O)N1C(=O)[C@@]2(c3cc(C#CCNC(N)=O)ccc31)[C@H](c1ccccc1OCCO)N1[C@H](c3ccccc3)[C@H](c3ccccc3)OC(=O)[C@H]1[C@@H]2C(N)=O 0.802
O=C1C2C=CC(C(O)c3ccc(B(O)O)cc3)N(Nc3ccccc3)C2C(=O)N1c1ccccc1 (configuration not stated) 0.24
COC(=O)[C@@]1(Cc2ccc(F)cc2)[C@H]2c3cc(C(=O)N(C)C)n(CCc4ccccn4)c3C[C@H]2CN1C(=O)c1ccccc1 0.39
